# hcDAF12 agonist: activators of H. contortus DAF-12 nuclear receptor; 1.4% of 370,000 active; activation, % at 6.8 µM; HEK293 hcDAF-12 lit1-tk-luc reporter, luminescence; 0% DMSO, 100% Δ7-dafachronic acid;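 active means activation above the mean of all tested compounds plus 3 SD, cut at about 5.5% in these data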;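 further: 100% = response to 3 µM Δ7-dafachronic acid high control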
# DAX1 inh-1: inhibitors of DAX1 repression of SF-1 activated StAR promoter; HEK293T StAR-luciferase reporter, SF-1/DAX-1 repression relief; inhibition, % at 6.8 µM; 1.1% of 370,000 active;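 active means inhibition above the mean over all tested compounds plus 3 SD, cut at about 3.6% in these data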;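 further: 0% = DAX-1 cells with DMSO and 100% = cells lacking DAX-1 with DMSO; higher inhibition means more luminescence from relief of DAX-1 repression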
# PolyA inh: inhibitors of polyadenylation in S. cerevisiae; S. cerevisiae SKY197-pL101 polyadenylation reporter, beta-gal luminescence; efflux-impaired pdr1/pdr3 knockout yeast; score 100 = 6 SD above DMSO; activity score, % at 12 µM; 0.02% of 300,000 active; AID 1875;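 active means lowest replicate activity score at least 50, where 100 means six control SD above control mean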;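 further: yeast exposed to compound for 9 h at 30 °C; higher score means more reporter readthrough which indicates perturbed polyadenylation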
# hgDAF-12 ag: agonists of H. glycines DAF-12 nuclear receptor. activation, % at 6.8 µM. HEK293 GAL4-hgDAF12 UAS-luciferase reporter, agonist luminescence; normalized to butyrate control. 1.8% of 370,000 active. AID 687014;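 active means activation above a cutoff set at the mean of all screened compounds plus 3 SD, cut at about 10% in these data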;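 further: 0% = DMSO wells and 100% = sodium butyrate wells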
# ssDAF-12 act: activators of S. stercoralis DAF-12 nuclear receptor; AID 652126; activation, % at 6.8 µM; HEK293 ssDAF-12/GRIP1 lit1-tk-luc reporter, luminescence; % of 3 µM dafachronic acid response; 1% of 370,000 active;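 active means activation above the mean over all tested compounds plus 3 SD, cut at about 0.9% in these data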;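 further: 0% = DMSO-only wells and 100% = 3 µM delta7-dafachronic acid wells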
# DAX1 inh-2: NR0B1 (DAX1) inhibition | HEK293 Gal4-DAX1 luciferase reporter, luminescence | inhibition, % at 6.75 µM | 0.99% of 340,000 active | AID 504766;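 active means inhibition above the mean over all tested compounds plus 3 SD, cut at about 4.2% in these data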;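 further: 0% = DAX1-transfected cells with DMSO and 100% = empty-vector control cells with DMSO; inhibition shows as a rise in luminescence from relieved DAX1 repression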
# Target sequence (P51843 207-470 limits assumed): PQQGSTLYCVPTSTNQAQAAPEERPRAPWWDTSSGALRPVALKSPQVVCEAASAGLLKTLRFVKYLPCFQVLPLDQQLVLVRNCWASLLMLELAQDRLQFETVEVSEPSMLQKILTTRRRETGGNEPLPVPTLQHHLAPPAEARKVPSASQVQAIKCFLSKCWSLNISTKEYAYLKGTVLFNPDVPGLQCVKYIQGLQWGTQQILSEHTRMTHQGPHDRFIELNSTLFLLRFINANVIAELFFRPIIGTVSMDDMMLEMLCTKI
# An asterisk follows results filed as active; . = not tested or not shown. A selection: hits, their analogues and other compounds. The true share with any hit is near 4.1%.
SMILES,hcDAF12 agonist,DAX1 inh-1,PolyA inh,hgDAF-12 ag,ssDAF-12 act,DAX1 inh-2
O=C(O)c1ccccc1-c1ccccc1C(=O)Nc1ccc2c(c1)CCC2,-0.6,0.0,1.3,0.9,-1.4,0.2
O=C(Nc1nnc(S(=O)(=O)Cc2ccc(F)cc2)s1)c1ccccc1F,-2.6,-0.1,-21.6,-0.6,1.3*,-0.8
CCN(Cc1ccncc1)C(=O)C(CO)c1ccccc1 (stereo not given),-2.7,1.2,2.7,11.5*,-0.8,-1.3
Cn1c(-c2ccccc2[N+](=O)[O-])[n+](C)c2ccccc21,0.4,-0.8,-2.5,-2.1,-0.5,5.0*
NC(=O)c1ccc(NC(=O)COC(=O)CC2Sc3ccccc3NC2=O)cc1 (stereo not given),4.0,1.7,.,3.4,1.2*,0.9
Cc1ccc(C(=O)/C=C\Nc2ccc(C)c(C)c2)cc1,3.6,1.3,-7.4,12.9*,0.3,2.9
CN(C)c1cccc(/C=C2\CC3(OC(=O)c4ccco4)CCCN2C3)c1 (stereo not given),-1.2,-1.1,.,-0.1,-1.6,.
CN(Cc1nc2ccccc2c(=O)[nH]1)C(=O)c1cccc(S(=O)(=O)N2CCCC2)c1,-1.5,3.7*,.,1.9,-0.7,1.4
O=C1C(Cl)=C(N2CCCCCC2)C(=O)N1c1ccc(Br)cc1,0.7,-0.4,-11.4,5.1,2.2*,-0.2
O=Cc1cnc(N2CCCCC2)s1,-1.1,0.8,2.0,1.2,0.0,7.1*
CCOC(=O)c1ccc(N/C=C/C(=O)C(C)(C)C)cc1,-0.6,1.6,3.7,13.1*,0.1,2.9
S=c1[nH]nc(-c2cc(-c3ccccc3)n[nH]2)n1/N=C/c1ccccc1,-0.8,1.1,12.0,4.1,-1.3,7.3*
COC(=O)[C@]12C[C@H](CC(=O)N3CCN(C(=O)C4CC4)CC3)C(=O)N(Cc3ccc4c(c3)OCO4)C1=C[C@H](C(C)C)O[C@@H]2C1CC1,-2.7,1.1,.,-2.8,-0.9,.
O=C(Nc1ccc(N2CCOCC2)c(Cl)c1)c1ccc(F)cc1,0.4,1.0,-9.1,5.7,-1.1,5.2*
COc1ccc(N(C)S(=O)(=O)c2cccc(C(=O)OCC(=O)c3c(N)n(C)c(=O)n(C)c3=O)c2)cc1,-1.1,-1.0,.,0.0,2.5*,-3.6
CCCOc1ccc(/C=C/c2c([N+](=O)[O-])c(=O)n(C)c(=O)n2C)cc1,-1.2,-0.9,13.6,1.3,-0.8,-0.7
CCN(CCn1cccn1)C(=O)c1cc(COc2ccc(F)c(F)c2)on1,0.6,-0.1,-11.1,2.9,-1.1,0.9
COc1ccc(OC)c(C(C[N+](=O)[O-])c2c(C)cc3ccccn23)c1 (stereo not given),-0.2,-0.2,-6.5,1.8,-1.2,-1.1
Cc1ccc2nc3sc(C(=O)N4CCOCC4)c(N)c3cc2c1,6.5*,3.7*,-5.8,8.6,0.7,1.3
O=[N+]([O-])c1ccccc1Nc1cccc(F)c1,-0.2,-1.6,.,4.8,-1.3,0.8
O/N=C/c1cc(Br)cc(Br)c1OCc1ccccc1,-1.6,-0.3,-73.2,-3.5,-1.5,-1.1
Cc1cccn2c(=O)c(/C=C(\C#N)S(=O)(=O)c3ccccc3)c(Oc3ccc(Cl)cc3)nc12,-0.7,0.2,24.3,1.2,-1.4,0.3
CC1CCCC(C)N1CC(O)COCc1ccccc1 (stereo not given),-1.0,0.3,-4.5,-1.2,-1.0,-1.0
O=C(CSc1nnc(-c2cccnc2)n1Cc1ccco1)Nc1ccc(Cl)cc1,1.4,1.5,.,0.2,-1.0,.
Cc1cc(C)nc(S/C=C/C(=O)c2ccccc2F)n1,-0.9,0.8,-20.9,-0.1,-2.0,6.2*
SMILES,hcDAF12 agonist,DAX1 inh-1,PolyA inh,hgDAF-12 ag,ssDAF-12 act,DAX1 inh-2
O=C(CSC(=S)N1CCCCC1)Nc1nc(-c2ccccc2)c(-c2ccccc2)o1,-0.4,0.0,-12.2,0.2,-1.4,0.8
O=C(N1CCOCC1)N1CCN(S(=O)(=O)c2ccc(Cl)cc2)C1,2.0,0.1,2.1,-1.8,1.0*,0.9
CC(C)(O)C#Cc1ccc(C(=O)NC2CCCCC2)s1,1.6,1.4,-13.6,10.6*,-0.6,1.2
COc1ccc(CC(=O)Nc2ccc(N(C)C)c3ccccc23)cc1,0.6,0.1,-6.1,-4.0,-1.3,1.0
COCCn1c(C)cc(C(=O)CSc2nc3ccccc3s2)c1C,-2.1,-0.8,19.3,-7.4,-1.6,-3.1
O=C(CSc1nnc(-c2ccccn2)n1-c1ccc(Cl)cc1)Nc1ccc(S(=O)(=O)Nc2nccs2)cc1,0.4,-0.1,.,5.8,-1.6,.

# Compound activity (PubChem)
